Results taken from the supplement of paper PMC11732987, “Enantioselective OTUD7B fragment discovery through chemoproteomics screening and high-throughput optimisation” (Communications Chemistry, 2025).

Assays:
Assay in all cases: log2 ratio of Biotin-Ahx-Ub-VS probe labelling (fragment/DMSO); higher = less target engagement (more negative = stronger competition), active = hit call of the paper (q ≤ 0.05, log2 ratio ≤ -1)
Conditions in all cases: compound concentration: 200 uM; treatment time: 3 h
USP42 = target: T1, USP42 (UniProt Q9H9J4)
T1 sequence (whole entry): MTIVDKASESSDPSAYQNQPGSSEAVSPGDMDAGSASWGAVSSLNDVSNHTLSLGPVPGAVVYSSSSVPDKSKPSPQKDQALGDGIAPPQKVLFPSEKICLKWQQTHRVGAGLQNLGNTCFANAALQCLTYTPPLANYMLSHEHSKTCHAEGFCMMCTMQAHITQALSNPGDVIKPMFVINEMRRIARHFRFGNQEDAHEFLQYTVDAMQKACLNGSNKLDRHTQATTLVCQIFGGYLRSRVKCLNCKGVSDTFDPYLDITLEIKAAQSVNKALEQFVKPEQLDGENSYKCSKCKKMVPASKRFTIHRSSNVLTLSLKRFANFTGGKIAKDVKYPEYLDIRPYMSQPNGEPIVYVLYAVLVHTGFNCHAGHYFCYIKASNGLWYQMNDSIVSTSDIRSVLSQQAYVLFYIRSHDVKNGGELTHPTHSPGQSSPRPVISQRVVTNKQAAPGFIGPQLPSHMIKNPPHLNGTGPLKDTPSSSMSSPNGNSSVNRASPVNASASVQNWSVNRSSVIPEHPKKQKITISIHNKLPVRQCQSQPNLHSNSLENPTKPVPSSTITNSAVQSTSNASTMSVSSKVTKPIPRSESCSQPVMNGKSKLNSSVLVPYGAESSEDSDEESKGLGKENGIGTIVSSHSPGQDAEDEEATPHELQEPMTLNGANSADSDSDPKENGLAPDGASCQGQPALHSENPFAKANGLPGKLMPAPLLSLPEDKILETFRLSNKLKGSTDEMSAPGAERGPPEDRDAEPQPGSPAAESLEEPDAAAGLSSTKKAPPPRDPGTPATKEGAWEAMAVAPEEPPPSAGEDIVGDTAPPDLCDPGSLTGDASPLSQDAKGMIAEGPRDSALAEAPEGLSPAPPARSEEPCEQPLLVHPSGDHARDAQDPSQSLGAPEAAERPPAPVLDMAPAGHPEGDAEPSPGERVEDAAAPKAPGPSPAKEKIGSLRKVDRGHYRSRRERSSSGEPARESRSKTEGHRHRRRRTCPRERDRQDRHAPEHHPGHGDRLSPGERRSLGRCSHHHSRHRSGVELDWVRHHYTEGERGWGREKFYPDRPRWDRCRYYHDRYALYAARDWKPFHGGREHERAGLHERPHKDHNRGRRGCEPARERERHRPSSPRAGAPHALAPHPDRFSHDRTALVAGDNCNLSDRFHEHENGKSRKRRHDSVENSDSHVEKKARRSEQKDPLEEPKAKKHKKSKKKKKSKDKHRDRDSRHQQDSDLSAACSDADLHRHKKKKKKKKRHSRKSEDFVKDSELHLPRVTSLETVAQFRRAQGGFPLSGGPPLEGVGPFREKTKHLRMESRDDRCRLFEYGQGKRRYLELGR
Summary of the method: (§1)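 Using Biotin-Ahx-Ub-VS at 0.5 µM final for 1 h, DUBs were labelled in HEK293T lysate (495 µg per sample) that had first been treated in triplicate with fragment at 200 µM or vehicle for 3 h. NeutrAvidin enrichment, LysC and trypsin digestion and diaPASEF LC-MS/MS followed. Spectronaut label-free quantities were global-median-normalised. Values are average log2 fragment/vehicle ratios by unpaired t-test, using proteins with ≥2 unique peptides.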

USP46 = USP46 (UniProt P62068)
Summary of the method: as §1

USP47 = target: T2, USP47 (UniProt Q96K76)
T2 sequence (whole entry): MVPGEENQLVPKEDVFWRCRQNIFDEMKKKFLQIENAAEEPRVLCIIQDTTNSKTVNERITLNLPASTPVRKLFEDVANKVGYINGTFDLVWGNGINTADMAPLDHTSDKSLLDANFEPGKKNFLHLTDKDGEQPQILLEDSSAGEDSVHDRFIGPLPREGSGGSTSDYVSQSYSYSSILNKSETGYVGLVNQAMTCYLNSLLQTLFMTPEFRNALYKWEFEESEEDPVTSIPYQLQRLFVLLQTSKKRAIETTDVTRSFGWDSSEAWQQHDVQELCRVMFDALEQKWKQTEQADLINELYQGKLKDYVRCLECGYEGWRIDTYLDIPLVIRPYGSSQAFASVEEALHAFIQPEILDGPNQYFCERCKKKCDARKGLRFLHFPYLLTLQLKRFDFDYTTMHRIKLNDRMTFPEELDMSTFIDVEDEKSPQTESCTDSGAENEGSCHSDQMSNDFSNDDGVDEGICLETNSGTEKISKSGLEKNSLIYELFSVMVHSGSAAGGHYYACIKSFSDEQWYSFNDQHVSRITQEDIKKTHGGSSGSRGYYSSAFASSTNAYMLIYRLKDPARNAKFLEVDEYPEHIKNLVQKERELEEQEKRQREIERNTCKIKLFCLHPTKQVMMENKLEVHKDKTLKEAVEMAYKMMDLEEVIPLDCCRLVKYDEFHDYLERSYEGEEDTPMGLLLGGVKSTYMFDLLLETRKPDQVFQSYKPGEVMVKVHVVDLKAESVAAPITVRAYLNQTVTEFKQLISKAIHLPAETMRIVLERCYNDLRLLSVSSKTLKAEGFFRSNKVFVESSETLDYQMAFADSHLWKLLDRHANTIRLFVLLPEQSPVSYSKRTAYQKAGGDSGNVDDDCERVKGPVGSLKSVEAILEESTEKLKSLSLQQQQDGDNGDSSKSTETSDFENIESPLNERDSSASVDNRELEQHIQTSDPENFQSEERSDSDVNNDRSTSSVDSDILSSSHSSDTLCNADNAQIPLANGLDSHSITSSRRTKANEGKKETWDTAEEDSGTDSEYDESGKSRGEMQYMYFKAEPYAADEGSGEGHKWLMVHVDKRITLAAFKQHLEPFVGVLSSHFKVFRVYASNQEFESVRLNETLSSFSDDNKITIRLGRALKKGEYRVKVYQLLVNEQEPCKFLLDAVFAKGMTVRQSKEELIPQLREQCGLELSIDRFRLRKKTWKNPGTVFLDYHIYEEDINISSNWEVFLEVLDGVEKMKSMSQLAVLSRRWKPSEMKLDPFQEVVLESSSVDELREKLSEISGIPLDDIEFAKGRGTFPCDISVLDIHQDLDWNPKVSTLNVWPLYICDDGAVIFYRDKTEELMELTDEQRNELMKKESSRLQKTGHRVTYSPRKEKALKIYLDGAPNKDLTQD
Summary of the method: as §1

USP48 = target: T3, USP48 (UniProt Q86UV5)
T3 sequence (whole entry): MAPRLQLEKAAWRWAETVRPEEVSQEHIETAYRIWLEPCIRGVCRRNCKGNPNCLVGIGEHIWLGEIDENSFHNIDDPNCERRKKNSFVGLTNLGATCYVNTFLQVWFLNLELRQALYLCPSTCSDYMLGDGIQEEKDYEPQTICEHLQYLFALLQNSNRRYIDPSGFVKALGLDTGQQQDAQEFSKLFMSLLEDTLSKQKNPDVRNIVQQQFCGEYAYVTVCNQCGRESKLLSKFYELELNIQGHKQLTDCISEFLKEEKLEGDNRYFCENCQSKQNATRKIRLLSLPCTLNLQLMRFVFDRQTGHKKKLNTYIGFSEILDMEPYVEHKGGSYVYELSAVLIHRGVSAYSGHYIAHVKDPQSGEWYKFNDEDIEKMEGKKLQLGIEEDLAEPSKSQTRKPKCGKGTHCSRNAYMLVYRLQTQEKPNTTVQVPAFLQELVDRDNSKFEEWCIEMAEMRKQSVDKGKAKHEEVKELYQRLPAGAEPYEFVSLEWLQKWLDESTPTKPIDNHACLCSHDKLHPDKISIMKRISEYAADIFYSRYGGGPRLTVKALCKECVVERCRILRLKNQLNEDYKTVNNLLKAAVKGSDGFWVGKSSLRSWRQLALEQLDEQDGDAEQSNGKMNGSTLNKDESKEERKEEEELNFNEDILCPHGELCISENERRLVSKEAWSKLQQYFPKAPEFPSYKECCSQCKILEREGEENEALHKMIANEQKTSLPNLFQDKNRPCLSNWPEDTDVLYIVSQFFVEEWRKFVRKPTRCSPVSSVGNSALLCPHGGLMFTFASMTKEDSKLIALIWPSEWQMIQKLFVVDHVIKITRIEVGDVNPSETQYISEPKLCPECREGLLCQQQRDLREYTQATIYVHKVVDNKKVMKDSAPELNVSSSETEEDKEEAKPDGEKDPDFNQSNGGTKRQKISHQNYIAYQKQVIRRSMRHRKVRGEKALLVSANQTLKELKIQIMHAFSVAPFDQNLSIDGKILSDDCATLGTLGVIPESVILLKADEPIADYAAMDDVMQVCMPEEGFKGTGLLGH
Summary of the method: as §1

USP5 = target: T4, USP5 (UniProt P45974)
T4 sequence (whole entry): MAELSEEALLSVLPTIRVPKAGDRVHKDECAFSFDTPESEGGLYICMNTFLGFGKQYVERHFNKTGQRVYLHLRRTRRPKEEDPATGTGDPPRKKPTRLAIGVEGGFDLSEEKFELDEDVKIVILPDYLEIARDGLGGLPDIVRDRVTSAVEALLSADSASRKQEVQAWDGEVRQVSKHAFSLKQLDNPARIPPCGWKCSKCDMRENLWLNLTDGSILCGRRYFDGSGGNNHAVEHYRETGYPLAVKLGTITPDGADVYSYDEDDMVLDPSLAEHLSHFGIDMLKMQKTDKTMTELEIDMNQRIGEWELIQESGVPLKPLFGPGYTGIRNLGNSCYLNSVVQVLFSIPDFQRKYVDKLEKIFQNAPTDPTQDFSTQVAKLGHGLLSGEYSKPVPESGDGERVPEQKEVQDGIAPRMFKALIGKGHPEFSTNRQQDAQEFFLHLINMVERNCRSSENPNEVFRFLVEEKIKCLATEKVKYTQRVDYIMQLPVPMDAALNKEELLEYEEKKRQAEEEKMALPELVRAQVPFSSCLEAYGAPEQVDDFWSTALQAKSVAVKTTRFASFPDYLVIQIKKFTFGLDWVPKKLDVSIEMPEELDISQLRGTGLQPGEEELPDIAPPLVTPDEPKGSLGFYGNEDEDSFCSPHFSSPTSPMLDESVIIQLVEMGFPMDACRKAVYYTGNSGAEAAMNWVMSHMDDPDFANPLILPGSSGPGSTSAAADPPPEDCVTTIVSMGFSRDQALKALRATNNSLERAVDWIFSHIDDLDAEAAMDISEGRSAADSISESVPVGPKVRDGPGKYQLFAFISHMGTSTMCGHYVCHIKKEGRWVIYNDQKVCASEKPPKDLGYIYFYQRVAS
Summary of the method: as §1

USP54 = USP54 (UniProt Q70EL1)
Summary of the method: as §1

USP7 = USP7 (UniProt Q93009)
Summary of the method: as §1

USP8 = target: T5, USP8 (UniProt P40818)
T5 sequence (whole entry): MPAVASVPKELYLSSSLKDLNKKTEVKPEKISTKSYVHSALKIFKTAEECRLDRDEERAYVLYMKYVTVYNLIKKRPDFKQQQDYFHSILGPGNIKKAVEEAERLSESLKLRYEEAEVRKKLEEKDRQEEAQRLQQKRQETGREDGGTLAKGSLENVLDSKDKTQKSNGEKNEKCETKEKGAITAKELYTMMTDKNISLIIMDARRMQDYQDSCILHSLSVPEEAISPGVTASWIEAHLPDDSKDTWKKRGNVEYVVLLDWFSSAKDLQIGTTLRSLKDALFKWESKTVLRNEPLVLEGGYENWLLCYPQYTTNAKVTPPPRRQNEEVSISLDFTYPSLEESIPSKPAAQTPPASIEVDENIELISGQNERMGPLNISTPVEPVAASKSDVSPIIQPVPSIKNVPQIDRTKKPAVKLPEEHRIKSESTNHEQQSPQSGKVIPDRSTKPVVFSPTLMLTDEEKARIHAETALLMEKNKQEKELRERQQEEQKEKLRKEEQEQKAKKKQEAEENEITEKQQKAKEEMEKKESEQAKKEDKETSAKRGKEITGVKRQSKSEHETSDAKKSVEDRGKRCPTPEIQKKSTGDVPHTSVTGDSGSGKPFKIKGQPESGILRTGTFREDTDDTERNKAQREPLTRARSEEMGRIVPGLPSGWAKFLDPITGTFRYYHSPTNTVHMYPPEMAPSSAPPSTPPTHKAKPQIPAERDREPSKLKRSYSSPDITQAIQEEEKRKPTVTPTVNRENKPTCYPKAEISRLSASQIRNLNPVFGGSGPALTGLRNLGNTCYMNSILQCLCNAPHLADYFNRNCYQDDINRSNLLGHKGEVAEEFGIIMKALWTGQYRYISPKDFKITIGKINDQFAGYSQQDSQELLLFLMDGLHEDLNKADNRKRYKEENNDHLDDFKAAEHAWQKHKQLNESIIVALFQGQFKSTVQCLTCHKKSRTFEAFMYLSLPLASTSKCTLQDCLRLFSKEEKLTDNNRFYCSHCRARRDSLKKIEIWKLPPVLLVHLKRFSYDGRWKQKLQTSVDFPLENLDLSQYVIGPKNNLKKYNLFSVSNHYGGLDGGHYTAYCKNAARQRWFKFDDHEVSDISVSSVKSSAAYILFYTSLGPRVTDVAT
Summary of the method: as §1

USP9X = USP9X (UniProt Q93008)
Summary of the method: as §1

UniProt O00487 = target: UniProt O00487
Summary of the method: as §1

Measured: log2 ratio of Biotin-Ahx-Ub-VS probe labelling

Sequence of UniProt O00487 (O00487 whole entry): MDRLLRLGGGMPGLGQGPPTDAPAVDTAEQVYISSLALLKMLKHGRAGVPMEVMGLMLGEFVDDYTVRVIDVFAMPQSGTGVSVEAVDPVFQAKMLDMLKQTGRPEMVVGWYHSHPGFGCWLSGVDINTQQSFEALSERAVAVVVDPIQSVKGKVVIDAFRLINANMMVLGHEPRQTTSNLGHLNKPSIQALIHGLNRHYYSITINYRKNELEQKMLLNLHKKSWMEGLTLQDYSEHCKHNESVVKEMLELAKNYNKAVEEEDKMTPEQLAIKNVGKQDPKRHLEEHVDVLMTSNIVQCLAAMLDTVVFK
Sequence of USP9X (Q93008 whole entry): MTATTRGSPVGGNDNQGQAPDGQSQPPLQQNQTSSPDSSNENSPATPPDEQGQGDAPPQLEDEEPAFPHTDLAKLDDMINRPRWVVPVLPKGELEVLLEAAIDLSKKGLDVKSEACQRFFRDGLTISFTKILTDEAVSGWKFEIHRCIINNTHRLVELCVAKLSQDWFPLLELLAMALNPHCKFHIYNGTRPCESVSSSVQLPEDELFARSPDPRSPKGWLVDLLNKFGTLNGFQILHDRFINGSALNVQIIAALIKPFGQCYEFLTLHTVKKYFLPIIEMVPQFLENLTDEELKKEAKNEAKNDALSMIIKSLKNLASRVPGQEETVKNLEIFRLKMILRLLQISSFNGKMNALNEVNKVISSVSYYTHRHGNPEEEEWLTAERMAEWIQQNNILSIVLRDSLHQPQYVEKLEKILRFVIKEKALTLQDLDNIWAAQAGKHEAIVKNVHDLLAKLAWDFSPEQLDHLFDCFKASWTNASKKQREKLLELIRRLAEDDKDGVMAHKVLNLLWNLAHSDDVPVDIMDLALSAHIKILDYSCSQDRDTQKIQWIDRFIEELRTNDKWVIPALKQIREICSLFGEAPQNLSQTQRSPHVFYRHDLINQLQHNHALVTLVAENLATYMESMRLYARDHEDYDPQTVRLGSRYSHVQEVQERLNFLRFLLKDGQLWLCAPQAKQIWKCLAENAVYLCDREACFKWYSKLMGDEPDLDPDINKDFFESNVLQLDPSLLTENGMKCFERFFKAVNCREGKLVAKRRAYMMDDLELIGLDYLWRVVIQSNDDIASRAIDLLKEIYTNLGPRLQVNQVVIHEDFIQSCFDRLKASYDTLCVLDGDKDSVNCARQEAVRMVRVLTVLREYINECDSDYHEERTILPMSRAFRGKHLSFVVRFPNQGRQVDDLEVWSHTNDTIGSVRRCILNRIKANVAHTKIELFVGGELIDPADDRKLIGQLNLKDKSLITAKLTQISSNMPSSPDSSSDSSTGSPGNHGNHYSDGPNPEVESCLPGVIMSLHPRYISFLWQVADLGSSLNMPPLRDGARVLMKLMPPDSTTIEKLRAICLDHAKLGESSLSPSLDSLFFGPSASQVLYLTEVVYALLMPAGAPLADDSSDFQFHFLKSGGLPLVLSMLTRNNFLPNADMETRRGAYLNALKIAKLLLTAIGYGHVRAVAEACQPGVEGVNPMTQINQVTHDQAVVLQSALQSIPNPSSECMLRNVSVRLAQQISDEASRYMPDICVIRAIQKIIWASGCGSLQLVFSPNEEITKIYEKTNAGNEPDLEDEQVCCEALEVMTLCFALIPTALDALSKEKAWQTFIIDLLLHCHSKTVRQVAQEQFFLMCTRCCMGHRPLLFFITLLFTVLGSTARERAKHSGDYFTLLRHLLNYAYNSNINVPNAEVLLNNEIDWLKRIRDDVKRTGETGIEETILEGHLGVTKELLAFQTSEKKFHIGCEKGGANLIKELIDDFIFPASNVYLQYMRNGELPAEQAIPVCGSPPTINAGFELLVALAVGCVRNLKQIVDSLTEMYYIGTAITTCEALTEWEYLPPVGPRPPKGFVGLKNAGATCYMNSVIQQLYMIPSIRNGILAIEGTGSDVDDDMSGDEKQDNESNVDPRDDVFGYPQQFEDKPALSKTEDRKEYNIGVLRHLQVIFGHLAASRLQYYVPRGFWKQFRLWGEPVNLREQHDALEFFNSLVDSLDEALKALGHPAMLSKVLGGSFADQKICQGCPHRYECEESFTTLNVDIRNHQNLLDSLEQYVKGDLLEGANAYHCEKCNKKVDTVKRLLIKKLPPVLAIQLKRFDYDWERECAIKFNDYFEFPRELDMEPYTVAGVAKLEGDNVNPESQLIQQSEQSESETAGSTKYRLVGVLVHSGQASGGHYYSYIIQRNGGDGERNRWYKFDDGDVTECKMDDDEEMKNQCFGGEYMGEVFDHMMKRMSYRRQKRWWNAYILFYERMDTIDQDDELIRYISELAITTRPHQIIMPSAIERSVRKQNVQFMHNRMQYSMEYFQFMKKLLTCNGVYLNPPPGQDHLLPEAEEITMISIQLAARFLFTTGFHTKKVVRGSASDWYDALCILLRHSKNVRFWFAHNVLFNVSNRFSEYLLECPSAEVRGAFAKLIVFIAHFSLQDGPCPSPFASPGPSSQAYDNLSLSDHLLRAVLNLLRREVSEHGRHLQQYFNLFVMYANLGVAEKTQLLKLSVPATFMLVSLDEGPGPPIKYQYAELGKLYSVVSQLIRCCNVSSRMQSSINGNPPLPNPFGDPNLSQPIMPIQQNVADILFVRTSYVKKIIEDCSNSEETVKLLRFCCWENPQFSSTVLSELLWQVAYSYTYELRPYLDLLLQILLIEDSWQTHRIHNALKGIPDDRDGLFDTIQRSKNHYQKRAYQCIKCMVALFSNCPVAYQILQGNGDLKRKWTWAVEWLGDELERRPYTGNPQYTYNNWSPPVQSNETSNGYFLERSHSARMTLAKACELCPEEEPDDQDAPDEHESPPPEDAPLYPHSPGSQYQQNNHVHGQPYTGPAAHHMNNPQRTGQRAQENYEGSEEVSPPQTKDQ
Sequence of USP46 (P62068 whole entry): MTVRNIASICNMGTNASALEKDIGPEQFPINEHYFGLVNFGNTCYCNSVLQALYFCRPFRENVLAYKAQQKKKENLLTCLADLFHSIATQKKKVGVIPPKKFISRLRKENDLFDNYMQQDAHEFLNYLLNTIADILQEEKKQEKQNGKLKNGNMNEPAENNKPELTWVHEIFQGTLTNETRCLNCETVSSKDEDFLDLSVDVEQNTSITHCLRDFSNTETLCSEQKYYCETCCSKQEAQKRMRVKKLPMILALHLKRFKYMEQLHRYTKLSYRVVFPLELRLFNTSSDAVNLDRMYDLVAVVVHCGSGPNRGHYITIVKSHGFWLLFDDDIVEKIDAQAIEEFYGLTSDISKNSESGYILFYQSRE
Sequence of USP7 (Q93009 whole entry, looked up): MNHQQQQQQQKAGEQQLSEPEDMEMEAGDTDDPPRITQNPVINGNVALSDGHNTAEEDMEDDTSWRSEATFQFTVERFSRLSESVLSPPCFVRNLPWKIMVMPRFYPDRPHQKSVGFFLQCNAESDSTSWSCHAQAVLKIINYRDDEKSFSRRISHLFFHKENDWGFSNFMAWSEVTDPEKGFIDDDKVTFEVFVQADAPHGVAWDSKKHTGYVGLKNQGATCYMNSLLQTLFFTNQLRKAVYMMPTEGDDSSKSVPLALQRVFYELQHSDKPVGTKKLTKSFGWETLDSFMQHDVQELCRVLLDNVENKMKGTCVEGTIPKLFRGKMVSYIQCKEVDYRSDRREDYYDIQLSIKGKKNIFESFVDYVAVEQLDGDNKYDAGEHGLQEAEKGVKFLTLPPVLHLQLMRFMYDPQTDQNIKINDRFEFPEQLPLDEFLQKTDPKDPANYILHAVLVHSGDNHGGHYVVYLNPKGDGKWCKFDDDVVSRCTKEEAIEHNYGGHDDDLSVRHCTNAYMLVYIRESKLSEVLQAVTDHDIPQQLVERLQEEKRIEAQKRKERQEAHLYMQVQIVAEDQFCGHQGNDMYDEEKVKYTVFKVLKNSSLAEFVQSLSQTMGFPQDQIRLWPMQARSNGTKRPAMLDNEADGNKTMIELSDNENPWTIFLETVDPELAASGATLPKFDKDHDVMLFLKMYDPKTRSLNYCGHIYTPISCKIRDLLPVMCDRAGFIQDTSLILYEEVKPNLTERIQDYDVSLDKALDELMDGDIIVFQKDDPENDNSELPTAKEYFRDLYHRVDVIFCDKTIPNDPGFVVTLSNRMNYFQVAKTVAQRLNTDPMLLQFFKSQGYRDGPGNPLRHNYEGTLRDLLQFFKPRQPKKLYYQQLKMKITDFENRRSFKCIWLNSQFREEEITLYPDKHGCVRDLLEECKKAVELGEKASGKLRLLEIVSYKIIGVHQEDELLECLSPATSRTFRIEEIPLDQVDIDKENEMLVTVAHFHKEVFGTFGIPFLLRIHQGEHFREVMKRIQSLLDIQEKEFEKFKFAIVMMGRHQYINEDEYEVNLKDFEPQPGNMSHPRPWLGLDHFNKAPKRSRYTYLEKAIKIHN

O=C(CCl)NCc1ccc(Cl)cc1
inactive: USP42 0.175 | USP46 -0.0156 | USP47 -0.0592 | USP48 0.107 | USP5 -0.0207 | USP54 -0.625 | USP7 -0.206 | USP8 0.105 | USP9X 0.00725 | UniProt O00487 -0.0216
